The record followed here is PubChem BioAssay (EPA / NIEHS).

Records with an inconclusive call do not appear. The source made the active and inactive calls. How the source made its calls: active means hit-call score of the fitted dose curve at least 0.9, where 1 is the maximum; inconclusive means response in the unintended direction; inactive means score below 0.9.

Androgen receptor (Homo sapiens), sequence (P10275 whole entry, looked up): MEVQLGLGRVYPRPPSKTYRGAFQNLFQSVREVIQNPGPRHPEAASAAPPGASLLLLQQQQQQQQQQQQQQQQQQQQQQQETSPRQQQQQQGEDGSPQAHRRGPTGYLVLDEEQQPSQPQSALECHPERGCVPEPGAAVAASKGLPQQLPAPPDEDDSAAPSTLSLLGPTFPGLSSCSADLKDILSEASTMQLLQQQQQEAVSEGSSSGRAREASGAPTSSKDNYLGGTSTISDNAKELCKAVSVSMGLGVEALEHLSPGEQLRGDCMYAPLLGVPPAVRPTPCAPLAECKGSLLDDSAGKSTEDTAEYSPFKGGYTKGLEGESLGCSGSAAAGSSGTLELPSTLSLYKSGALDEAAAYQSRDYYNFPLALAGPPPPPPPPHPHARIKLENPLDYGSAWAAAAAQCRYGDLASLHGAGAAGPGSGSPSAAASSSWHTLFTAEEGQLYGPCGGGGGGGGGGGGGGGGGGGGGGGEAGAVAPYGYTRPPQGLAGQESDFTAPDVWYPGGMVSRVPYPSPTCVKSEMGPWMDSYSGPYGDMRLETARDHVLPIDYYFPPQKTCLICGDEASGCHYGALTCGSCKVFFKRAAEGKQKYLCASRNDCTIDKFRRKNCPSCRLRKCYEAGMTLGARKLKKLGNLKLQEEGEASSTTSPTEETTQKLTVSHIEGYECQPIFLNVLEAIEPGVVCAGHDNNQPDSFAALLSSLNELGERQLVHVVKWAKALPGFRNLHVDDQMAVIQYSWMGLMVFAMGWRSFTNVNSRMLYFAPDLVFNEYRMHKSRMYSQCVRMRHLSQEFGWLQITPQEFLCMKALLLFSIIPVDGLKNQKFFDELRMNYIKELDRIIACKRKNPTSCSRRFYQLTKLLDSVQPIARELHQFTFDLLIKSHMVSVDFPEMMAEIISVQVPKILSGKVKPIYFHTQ

The assay addresses Androgen receptor (Homo sapiens) (UniProt P10275). The assay can be described thus: ATG_AR_TRANS: Attagene TRANS-FACTORIAL HepG2 Assay for human Androgen Receptor (AR) (AID 2282973). To be noted: HepG2 Attagene TRANS-FACTORIAL AR reporter transcription. Here is the method: ATG_TRANS is a cell-based, multiplexed-readout assay that uses HepG2, a human liver cell line, with measurements taken at 24 hours after chemical dosing in a 24-well plate.ATG_AR_TRANS is one of 30 assay component(s) measured or calculated from the ATG_TRANS assay. It is designed to make measurements of mRNA induction, a form of inducible reporter, as detected with fluorescence intensity signals by Reverse transcription polymerase chain reaction (RT-PCR) and Capillary electrophoresis technology.Data from the assay component ATG_AR_TRANS was analyzed into 1 assay endpoint. This assay endpoint, ATG_AR_TRANS, was analyzed in the positive analysis fitting direction relative to DMSO as the negative control and baseline of activity. Using a type of inducible reporter, measures of mRNA for gain-of-signal activity can be used to understand the reporter gene at the transcription factor-level as they relate to the gene AR. Furthermore, this assay endpoint can be referred to as a primary readout, because this assay has produced multiple assay endpoints where this one serves a reporter gene function. To generalize the intended target to other relatable targets, this assay endpoint is annotated to the nuclear receptor intended target family, where the subfamily is steroidal.
Human liver HepG2 cells are transiently transfected with multiple reporter transcription units (MRTUs) in 6-well plates using FuGene 6 reagent (Roche; 3 ml FuGene/1 mg DNA). The MRTU constructs are regulated by a cis-regulating element (promoter). […] A major difference between the CIS and TRANS system is that in CIS activities of endogenous TFs are measured, whereas the TRANS assay evaluates changes in activities of exogenous, chimeric NR-Gal4 proteins. […] At the end of 24 hour incubation, total RNA was isolated using TriZol reagent (Invitrogen). The isolated RNA is then reverse-transcribed using oligo(dT) primer and Mo-MLV reverse transcriptase (Invitrogen) with DNAse I (Ambion) treatment for 30 min. The one-tenth of the produced cDNA was amplified by PCR using Taq DNA polymerase (Invitrogen) and two reporter sequence-specific primers. The PCR products were fluorescently labeled by primer extension with 6-arboxyfluorescein (6-FAM) 5'-labeled reporter sequence-specific primer (2 min at 95 C, 20 s at 68 C and 10 min at 72 C) and these products were digested with 5U of HpaI (New England Biolabs) for 2h at 37 C. The fragments were purified using Qiaquick PCR columns (Qiagen), analyzed on an ABI 3130xL genetic analyzer (Applied Biosystems) with peak positions identified by using a set of X-rhodamine (ROX)-labeled MapMarker1000 molecular weight standards (BioVentures). The raw capillary electrophoresis data was processed using Attagraph software (Attagene).
Regarding `Fc1ccccc1[C@@H](F)COC1CCC(Nc2ncnc3[nH]ncc23)CC1` (stereo not given in full), the compound was called inactive.
Under `C=C(C)CCO` stands “inactive”; under `NCCCN1CCN(CCCN)CC1`, “inactive”; under `O=S(=O)(O)CCC(F)(F)C(F)(F)C(F)(F)C(F)(F)C(F)(F)C(F)(F)F`, “inactive”.
Under `Cc1cccc([N+](=O)[O-])c1C` stands “inactive”.
Under `C=CCCCCCCCCCCCC` stands “inactive”.
Regarding `CCCCCCCCCCCCOCCO`, the call was inactive.
Next, `O=C1OC(=O)c2cc(Oc3ccc4c(c3)C(=O)OC4=O)ccc21`: “inactive”.
Under `O=C(O)C(F)(OC(F)(F)C(F)(OC(F)(F)C(F)(F)C(F)(F)F)C(F)(F)F)C(F)(F)F` (stereo not given) stands “inactive”; under `O=[N+]([O-])c1ccc(CO)cc1`, “inactive”.
Next, `OC(O)(C(F)C(O)(O)C(F)(F)F)C(F)(F)F`: “inactive”.
`NCC1CCCC(CN)C1` (stereo not given): the result was inactive.
Next, `CC1CCC(C(=O)O)CC1` (stereo not given): “inactive”.
Under `CC(=N[Si](C)(C)C)O[Si](C)(C)C` stands “inactive”; under `Cc1ccc(S(=O)(=O)Oc2ccc(N=Nc3ccc(-c4ccc(N=Nc5c(O)ccc6cc(S(=O)(=O)O)cc(S(=O)(=O)O)c56)c(C)c4)cc3C)cc2)cc1`, “inactive”.
Next, `C=CC(=O)OCCC(F)(F)C(F)(F)C(F)(F)C(F)(F)F`: “inactive”.
Turning to `C=COCCCC`, the outcome was inactive.
Under `O=C(F)C(F)(F)C(F)(F)C(F)(F)C(F)F` stands “inactive”.
For the compound `COc1cc(-c2nc(NC(=O)c3cc4cc(C)cc(C)c4n3CC(=O)O)sc2CCC2CCCCC2)c(OC)cc1Cl`, the outcome was inactive.
Consider `COc1ccc(C(C)=O)cc1`, for which the compound was called inactive.
For `C=CC(=O)OCC(F)(F)C(F)(F)C(F)(F)C(F)(F)C(F)(F)C(F)(F)C(F)(F)F`, the outcome was inactive.
Under `CCc1c(Br)c(Br)c(Br)c(Br)c1Br` stands “inactive”.
Next, `CC(=O)O[C@@H]1CC2CCC1(C)C2(C)C` (stereo not given in full): “inactive”.
Under `CCCCC(CC)COC(=O)/C=C\C(=O)OCC(CC)CCCC` (stereo not given) stands “inactive”; under `COc1cc(C=O)ccc1O`, “inactive”; under `FC(F)(F)C(F)(F)C(F)(F)C(F)(F)C(F)(F)C(F)(F)CC[Si](Cl)(Cl)Cl`, “inactive”.
Take `CCC(=O)C1CC(C(C)C)CC=C1C` (stereo not given): the call was inactive.
Under `O=C1OC(=O)C(F)(F)C1(F)F` stands “inactive”; under `OCCC(F)(F)C(F)(F)C(F)(F)C(F)(F)C(F)(F)C(F)(F)C(F)(F)C(F)(F)F`, “inactive”.
Next, `O=C(O)C(F)(F)C(F)(F)C(F)(F)C(F)(F)F`: “inactive”; `CCO[Si](CCC(F)(F)C(F)(F)C(F)(F)C(F)(F)C(F)(F)C(F)(F)F)(OCC)OCC`: “inactive”; `CC1(C)[C@H](C(=O)O[C@H](C#N)c2cccc(Oc3ccccc3)c2)[C@@H]1C=C(Br)Br`: “inactive”.
Under `CO[Si](CCCNCCN)(OC)OC` stands “inactive”; under `CO[Si](C)(CCC(F)(F)C(F)(F)C(F)(F)C(F)(F)C(F)(F)C(F)(F)F)OC`, “inactive”; under `FC(OC(F)(F)C(F)(F)C(F)(F)F)C(F)(F)F` (stereo not given), “inactive”.
As for `CC(C)(C)c1n[nH]c(=O)n(N)c1=O`, the call was inactive.
Next, `O=C1C=CC(=O)N1c1ccccc1`: “inactive”; `CC1CCC(C(C)C)C(O)C1` (stereo not given): “inactive”; `Cc1cc(=O)[nH]c(C(C)C)n1`: “inactive”.
Under `FC(F)(F)C(F)(F)C(F)(F)C(F)(F)C(F)(F)C(F)(F)C(F)(F)Br` stands “inactive”.
